# Measurements as given in the OligoGym collection.
# Target: CMYA5
# Experiment: pooled miR-30 sensor sort-seq; sequence = guide strand
# Details: shRNA
# Note: reference of the scale not given here.
row,Sequence,sensor-assay potency score (higher = more potent)
1,TTCGATAGCTCTGACTCTCTGA,0.415
2,TACTTCTTGATCATCTTGTGGC,0.514
3,TTAACATCTGGTCACTTCTTGC,-0.814

# Target: CNGA4
# Experiment: as above
# Details: shRNA
row,Sequence,sensor-assay potency score (higher = more potent)
1,TCGTTGGTCATCTTCTTGTTGA,-0.985
2,TTGTAGATGACAGAGCTCATGC,-0.748
3,ATGATGTACATCTCTTGGCCAA,-1.02
4,ACTGTAGTCAGTATCAGCGTGG,-0.617
5,TAAGCAATCTTAAGTGCGCTGG,0.0217
6,ATAACCGTGCTGCAAGTCGGGG,-1.46
7,TTGATGTTGGCTGTGCGGCGGT,-0.481
8,TACCTCGTTGGTCATCTTCTTG,-0.968
9,TGCTTGTGGATACTCGCTCAGC,-1.17
10,TCTCGGATGATGTACATCTCTT,-0.967
11,TTCACCTGGTGAGTAGGTCTGG,-0.244
12,TTCAATGCGGTAAGCAATCTTA,-0.691
13,TAAGCTGTGCGGGTCTCTGTGC,-0.546
14,TACCAGTCAATAACTCGCCGCT,0.117
15,ATACCAGTCAATAACTCGCCGC,-0.942
16,TAGGTCTGAATAACCTAGGCTC,-0.534
17,TTCTGAAAGATCTGCACCCGGC,-0.677
18,TAGATGACAGAGCTCATGCTAC,-0.751
19,TTCAGCAGGATCTCACGTCCTT,0.0798
20,TTCATGTTGTAGATGACAGAGC,-0.761
21,TCGGATGATGTACATCTCTTGG,-1.02
22,TATAGCAGGTCACTCGTGTAGT,-0.135
23,TAACCGTGCTGCAAGTCGGGGA,-0.253

# Target: CNGB1
# Experiment: as above
# Details: shRNA
row,Sequence,sensor-assay potency score (higher = more potent)
1,TTGACGTCTTGCGAGCTCTTGG,-0.581
2,TTTCTCCAAACACAGATCCAGC,-1.37
3,TTGGGTTCATCTGTGCACCCTG,0.488
4,TTCATGTACTTCACCGTGCTGT,0.284
5,TAGTAGGTCTGTCCGGCGGTGG,-0.909
6,TTCACCGTGCTGTCCATGCAGC,-0.762
7,TACATCAGGTTGGTCAGCGGGT,-0.543
8,TAGGACATACATCAGGTTGGTC,0.2
9,TCGCATGTCCTTTTTGTCCGTA,-0.378
10,TTCTCTTCTTCATAAGCTGGAA,-0.514
11,TTGTCCGTAATGATGTCCCCGC,-0.775
12,TGCGGTAGTAGGTCTGTCCGGC,0.228
13,TCTTTCTCCTCTTCAATCCGGG,-0.237
14,TTGAACTTGCAGCAGAGCATGT,-0.734
